This is one part of the list. A number with no mark means an inactive call. Activity calls are given as the source filed them.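 The calls were made as follows: active = inhibition of aptamer binding above 40%, about triple the noise seen with nonglowing compounds, on plates passing quality control; inactive = the rest.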

The target of this experiment is Beta-adrenergic receptor kinase 1 (Homo sapiens) (UniProt P25098). The experiment is described as follows: GRK2 aptamer-displacing inhibitors, hit retest, confirmation, biochemical, cherry pick 2, bead flow cytometry (AID 504782).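 As to inhibition of aptamer binding: negative values mostly come from compounds that fluoresce themselves.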 The conditions noted are these: bead-bound GRK2, FAM-aptamer displacement; at 10 µM, hits give high values. Background: In flow cytometry, cells or beads pass a laser one at a time.
Beta-adrenergic receptor kinase 1 (Homo sapiens), sequence (P25098 whole entry, looked up): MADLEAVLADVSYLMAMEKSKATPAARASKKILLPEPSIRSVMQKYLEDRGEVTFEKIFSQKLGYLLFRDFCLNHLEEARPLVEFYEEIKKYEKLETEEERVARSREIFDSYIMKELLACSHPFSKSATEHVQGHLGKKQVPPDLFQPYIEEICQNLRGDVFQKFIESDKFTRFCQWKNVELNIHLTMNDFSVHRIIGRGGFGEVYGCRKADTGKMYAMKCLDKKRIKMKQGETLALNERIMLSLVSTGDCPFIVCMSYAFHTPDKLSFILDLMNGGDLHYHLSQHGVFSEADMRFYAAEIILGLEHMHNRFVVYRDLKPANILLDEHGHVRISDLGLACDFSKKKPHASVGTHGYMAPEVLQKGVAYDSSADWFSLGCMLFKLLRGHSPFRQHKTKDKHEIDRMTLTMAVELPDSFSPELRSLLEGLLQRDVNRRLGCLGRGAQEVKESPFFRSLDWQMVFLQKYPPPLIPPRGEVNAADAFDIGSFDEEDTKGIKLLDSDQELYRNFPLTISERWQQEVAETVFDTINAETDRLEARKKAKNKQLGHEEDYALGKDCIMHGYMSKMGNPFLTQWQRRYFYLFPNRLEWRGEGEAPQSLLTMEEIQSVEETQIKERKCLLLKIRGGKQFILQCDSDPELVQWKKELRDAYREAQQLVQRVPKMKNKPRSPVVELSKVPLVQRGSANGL
In the case of `COc1cccc(OC)c1C(=O)Nc1ccc(Cc2ccncc2)cc1`, the inhibition of aptamer binding is -1.61%.

With `CC1Sc2ccc(S(=O)(=O)CCC(=O)NCc3ccccc3Cl)cc2NC1=O` (stereo not given), the inhibition of aptamer binding is 2.07%.

As for `O=C(NCCCN1CCCCCC1)c1ccc(N2CCCC2=O)cc1`, the inhibition of aptamer binding was -112%.

As for `CN=C(Nc1cccc(S(=O)(=O)N2CCOCC2)c1)c1ccccc1`, the inhibition of aptamer binding is -13.4%.

With `CC1CCN(C(=S)NC2CC3CCC2C3)CC1` (stereo not given), the inhibition of aptamer binding was -12.2%.

As for `CCC(C)(C(=O)NC1CCCCC1)N(C)C(=O)c1ccc2c(c1)OCO2` (stereo not given), the inhibition of aptamer binding is -12.4%.

As for `CCN1CCN(C(=O)N[C@@H](C(=O)N[C@@H]2C(=O)N3C(C(=O)O)=C(CSc4nnnn4C)CS[C@H]23)c2ccc(O)cc2)C(=O)C1=O`, the inhibition of aptamer binding was -21.6%.

For `O=C(C1CCCN(S(=O)(=O)c2ccc([N+](=O)[O-])cc2)C1)N1CCCCC1` (stereo not given), the inhibition of aptamer binding was -14.3%.

Regarding `Cc1ccc(S(=O)(=O)CC(=O)Nc2sc(C)c(C)c2C(N)=O)cc1`, the inhibition of aptamer binding was -39.3%.

On to `CCc1nn(CCCN2CCN(c3cccc(Cl)c3)CC2)c(=O)n1CCOc1ccccc1`, for which the inhibition of aptamer binding is 4.83%.

As to `CCOC(=O)C1=C(N)N(c2ccc(C)cc2)C2=C(C(=O)CCC2)C1c1cccs1` (stereo not given), the molecule was called inactive.

Consider `O=[N+]([O-])c1ccccc1S(=O)(=O)Nc1cccc2cccnc12`, for which the inhibition of aptamer binding is 7.36%.

With `O=C(NC1C2CC3CC(C2)CC1C3)c1ccc(N2CCNCC2)c([N+](=O)[O-])c1` (stereo not given), the inhibition of aptamer binding is -5.52%.

Turning to `CCOc1ccc(OCC)c(NC(=O)CCS(=O)(=O)c2ccc(C)cc2)c1`, the inhibition of aptamer binding is -1.15%.

Turning to `COc1ccccc1C(=O)N(Cc1ccc(C)o1)C1CCS(=O)(=O)C1` (stereo not given), the inhibition of aptamer binding was 10.1%.

On to `COc1cc([N+](=O)[O-])cc([N+](=O)[O-])c1NC(=O)N1CCOCC1`, for which the inhibition of aptamer binding is 8.51%.

As for `COCCn1c(N)c(NCc2ccccc2)c(=O)[nH]c1=O`, the inhibition of aptamer binding was -165%.

`NC(=O)[C@H]1CC2(CC(c3cccc(NC(=O)[C@H]4CCC(=O)N4)c3)=NO2)CN1C(=O)c1ccccc1C(=O)c1ccccc1` (stereo not given in full): the inhibition of aptamer binding is -25.8%.

On to `Cc1nnc(SCC(=O)N2c3ccccc3C(C)(c3ccc(Cl)cc3)CC2(C)C)s1` (stereo not given), for which the inhibition of aptamer binding was 14.7%.

With `CC(=O)c1ccc(N2CCN(C(=O)c3ccc4nc[nH]c4c3)CC2)cc1`, the inhibition of aptamer binding is -5.06%.

`CCOCCCNC(=O)c1ccc(CS(=O)(=O)c2cccc(C(F)(F)F)c2)o1`: the inhibition of aptamer binding is 8.74%.

On to `COc1ccc(Cl)cc1NC(=O)CCS(=O)(=O)c1cc2c(cc1C)NC(=O)CO2`, for which the inhibition of aptamer binding was -12.2%.

`COc1ccc(Cl)cc1NC(=O)CCS(=O)(=O)c1ccc(Br)cc1`: the inhibition of aptamer binding was 75.5% (active).

For `O=C(CCS(=O)(=O)c1ccccc1)NC1CCCC1`, the inhibition of aptamer binding was 1.15%.

For the molecule `CCOCCc1c(O)nc(SCC(=O)NCc2ccco2)[nH]c1=O`, the inhibition of aptamer binding is -20.9%.

The values are drawn from PubChem BioAssay AID504782 (NMMLSC, 2011).
